Experimental data from ChEMBL document CHEMBL1961873, “Compounds: GSK PKIS; Assays: Nanosyn kinase panel” (2012).

Each compound was assayed against Leukocyte tyrosine kinase receptor (Homo sapiens) (UniProt P29376). Conditions: at 0.1 µM.
Chain of Leukocyte tyrosine kinase receptor (Homo sapiens) (P29376 whole entry): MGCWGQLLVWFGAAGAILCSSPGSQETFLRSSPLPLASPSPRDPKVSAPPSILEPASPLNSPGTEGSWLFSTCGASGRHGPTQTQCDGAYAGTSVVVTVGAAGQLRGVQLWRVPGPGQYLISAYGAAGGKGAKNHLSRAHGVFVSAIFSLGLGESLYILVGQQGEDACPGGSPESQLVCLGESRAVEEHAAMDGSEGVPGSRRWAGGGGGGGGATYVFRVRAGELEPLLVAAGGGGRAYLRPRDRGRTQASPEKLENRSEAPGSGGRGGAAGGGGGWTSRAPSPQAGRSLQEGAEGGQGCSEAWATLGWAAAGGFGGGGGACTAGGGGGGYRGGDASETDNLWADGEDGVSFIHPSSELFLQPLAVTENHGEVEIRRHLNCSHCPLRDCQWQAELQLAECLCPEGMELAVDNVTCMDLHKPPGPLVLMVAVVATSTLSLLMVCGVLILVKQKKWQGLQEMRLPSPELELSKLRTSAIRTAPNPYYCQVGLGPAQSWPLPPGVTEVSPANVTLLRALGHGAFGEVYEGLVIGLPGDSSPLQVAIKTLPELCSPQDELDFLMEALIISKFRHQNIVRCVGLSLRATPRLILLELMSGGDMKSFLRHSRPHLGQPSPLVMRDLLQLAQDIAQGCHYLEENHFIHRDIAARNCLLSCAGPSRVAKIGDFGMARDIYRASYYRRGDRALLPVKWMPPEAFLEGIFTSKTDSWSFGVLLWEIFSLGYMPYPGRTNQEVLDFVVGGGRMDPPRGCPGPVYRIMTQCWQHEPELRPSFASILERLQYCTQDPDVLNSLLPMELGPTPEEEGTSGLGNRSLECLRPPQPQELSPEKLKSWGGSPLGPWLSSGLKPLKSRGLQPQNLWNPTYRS

| Compound | inhibition [%] |
| --- | --- |
| N#Cc1c(NC(=O)c2cccc3ccccc23)sc2c1CCCC2 | 2.58 |
| COc1cc(C=NNc2ncnc3c2cnn3-c2ccccc2)ccc1O | 2.19 |
| CC(C)=Cc1cccc2c1/C(=N/Nc1ccc(S(N)(=O)=O)cc1)C(=O)N2 | 1.87 |
| Cc1ccc(NC(=O)c2ccnc(N3CCCC3)c2)cc1-c1ccc(C(=O)NCC2CC2)cc1 | 2.27 |
| Nc1nc(-c2ccc3c(c2)C(=Cc2cc(Br)c(O)c(Br)c2)C(=O)N3)cs1 | 1.87 |
| CS(=O)(=O)CCNCc1ccc(-c2ccc3ncnc(Nc4ccc(OCc5cccc(F)c5)c(C(F)(F)F)c4)c3c2)o1 | 3.59 |
| COc1ccc(-c2coc3ncnc(N)c23)cc1 | 3.02 |
| CCCN1CCC=C(c2ccc(Nc3nc(Nc4ccccc4C(N)=O)c4cc[nH]c4n3)c(C)c2)C1 | 79.4 |
| O=C1NC(=O)C(c2cccc(Cl)c2)=C1Nc1ccc(O)c(Cl)c1 | 0 |
| COc1cc2ncn(-c3cc(O[C@H](C)c4ccccc4Cl)c(C(N)=O)s3)c2cc1OC | 3.77 |
| CC1=C(C(=O)Nc2ccc3[nH]ncc3c2)C(c2ccc3ccccc3c2)CC(=O)N1 (stereo unspecified) | 2.82 |
| O=C1NC(=O)C(c2ccc(Cl)cc2)=C1Nc1ccc(Cl)c(C(=O)O)c1 | -1.15 |
| c1cnn2ncc(-c3ccnc(Nc4ccc5c(c4)OCCO5)n3)c2c1 | 6.2 |
| COc1cc2ncn(-c3cc(O[C@@H](C)c4ccccc4Cl)c(C(N)=O)s3)c2cc1OC | 3.53 |
| CCn1c(-c2nonc2N)nc2c(C#CC(C)(C)O)nc(CN3CCCC3)cc21 | 0.56 |
| CCn1c(-c2nonc2N)nc2ccncc21 | 1.29 |
